Source: PubChem BioAssay AID841 (Emory University Molecular Libraries Screening Center, 2007)
The whole screen tested about 140,000 compounds, of which about 2,100 (1.5%) were called active. The sample as a whole holds a higher share of actives than the screen did. Values without a mark were called inactive. Cut-off read from the data, not from the text of the source: active = protection mostly above about 24% (no sharp cut-off); inactive = mostly below about 26%.

assay: compounds protecting cells from measles virus cytopathic effect, primary screen, measles RdRp inhibitor project, single point, MLSMR library, absorbance (AID 841); settings: Measles virus-infected cells, CPE protection, at 4 µM, stronger effect = higher value

Row | SMILES | protection (pct of control)
1 | COc1ccc(NC(=O)CN(Cc2ccccc2)S(C)(=O)=O)cc1OC | 34.5%
2 | CCOC(=O)c1sc(NC(=O)COc2ncnc3ccccc23)c(C(=O)OCC)c1C | 23.3%
3 | Cc1ccc2nsnc2c1NC(=O)c1ccccc1[N+](=O)[O-] | 5.19%
4 | Cc1ccc(SCC(=O)Nc2ccc3c(c2)OCCO3)cc1 | 26.6% (active)
5 | CCOC(=O)c1c(NC(=O)Cn2nc(C(F)(F)F)cc2C)sc2c1CCC2 | 20.5%
6 | CCOc1cc(C(=O)Nc2ncccn2)cc(OCC)c1OCC | 2.67%
7 | C=C(C)c1cccc(C(C)(C)NC(=O)NC2CCCC2)c1 | 2.05%
8 | C/C(Cc1ccccc1)=N\NC(=O)CNC(=O)c1cccc(Br)c1 | 4.73%
9 | Cc1ccc(C(=O)/C=C/c2c(C)nn(-c3ccccc3)c2Cl)cc1 | 60.1% (active)
10 | Cc1nnc(NC(=O)/C=C/c2ccco2)s1 | 22.5%
11 | C/C(=N/NC(=S)Nc1ccccc1)c1ccc2c(c1)OCO2 | 20.8%
12 | CCCCC(=O)Nc1ccc2c(c1)OCCO2 | 11%
13 | C=CCSc1nnc(Cn2c(=O)sc3ccccc32)n1C | 12.3%
14 | CCCCCCOC(=O)NCC(O)c1ccccc1 (stereo unspecified) | 31.3% (active)
15 | COc1ccccc1Oc1ccc(N/C=C2/CCCC2=O)cc1 | 24.8%
16 | CC1(C)CC(=O)C(C=NCCC2=CCCCC2)=C(O)C1 | 36.1% (active)
17 | CC(=O)Nc1ccc(NC(=O)c2sc3nc4c(c(-c5ccc(C)cc5)c3c2N)CCC4)cc1 | 9.68%
18 | COC(=O)[C@H](Cc1ccccc1)NC(=O)N1CC(C)OC(C)C1 (stereo partly specified) | 13.1%
19 | C=CCn1c2ccccc2c2nnc(SCc3[nH]c(=O)[nH]c3C(=O)CCCCC(=O)OCC)nc21 | 14.8%
20 | CC(C)CNC(=O)COC(=O)/C=C/c1ccco1 | 16.1%
21 | Cc1ccc(C)c(NC(=O)CSc2nc3c(oc4ccccc43)c(=O)n2-c2ccccc2)c1 | 11.7%

Row | SMILES | protection (pct of control)
22 | COC(=O)Cc1ccc(OCC(=O)Nc2ccc(OC(F)(F)F)cc2)cc1 | 9.11%
23 | COc1cccc2c1OCC1COc3c(c(=O)n(C)c(=O)n3C)C21 (stereo unspecified) | 23.9%
24 | CCN=C1S/C(=C\c2cc(Br)ccc2OCC(=O)OCC)C(=O)N1CC | 4.59%
25 | Cc1ccc(/C=N\n2c(-c3ccccc3)n[nH]c2=S)s1 | 8.39%
26 | CC(=C1C(=O)c2ccccc2C1=O)N1CCN(c2ccccn2)CC1 | 4%
27 | CCOC(=O)c1c(C)n(C)c2ccc(OC)c(NS(=O)(=O)CC)c12 | 7.46%
28 | Cc1ccc(NC(=O)c2sc3nc(N)c(C#N)cc3c2N)cc1 | 74.1% (active)
29 | Cc1ccc(S(=O)(=O)N(NC2=NS(=O)(=O)c3ccccc32)C(=O)c2ccccc2)cc1 | 7.51%
30 | CCOCCCNC(=O)C(NC(=O)CNC(=O)c1ccccc1)c1ccc(C)cc1 (stereo unspecified) | 7.37%
31 | CC(C)NC(=S)N1CCN(S(C)(=O)=O)CC1 | 39.7%
32 | N=C(N)SCc1cccc2ccccc12 | 32.9%
33 | CCC(C)NCCOCCOc1ccc(Br)cc1C (stereo unspecified) | 5.1%
34 | Cn1c2c(c(=O)n(C)c1=O)C1c3ccccc3OCC1C(C)(C)O2 (stereo unspecified) | 12.9%
35 | Cc1cccc(NC(=O)/C=C/c2ccc3c(c2)OCO3)n1 | 46.6% (active)
36 | CCCCc1cc2c(s1)CCCC/C2=N/O | 5.03%
37 | Cc1cccc(OCCNC(=S)NC(=O)c2cccnc2)c1 | 16.7%
38 | Cc1ccnc(N2CCC(C(=O)NC3CCCCCC3)CC2)n1 | 6.88%
39 | CCCOC(=O)c1ccc(N2C(=O)c3ccccc3C2=O)cc1 | 1.17%
40 | O=C(CN1C(=O)/C(=C\c2ccccc2F)SC1=S)Nc1nc2ccccc2s1 | 6.1%
41 | Cc1ccccc1C(OCC(O)CN1CCCCC1CCO)c1ccccc1 (stereo unspecified) | 4.74%
42 | COc1ccc(Br)cc1CN(C)CC(=O)Nc1cc([N+](=O)[O-])ccc1OC | 4.74%

Row | SMILES | protection (pct of control)
43 | CS(=O)(=O)c1ccc2nc(NC(=O)C3C4C=CC(C4)C3C(=O)O)sc2c1 (stereo unspecified) | 18.3%
44 | CCCCCOc1ccc(/C=C/C(=O)NCCc2nc3ccccc3[nH]2)cc1OC | 1.18%
45 | CCOc1ccc(NC(=O)c2ccc(CSc3nnnn3C)cc2)cc1 | 10.1%
46 | O=C(CS(=O)(=O)Cc1ccccc1)Nc1cccnc1 | 20.4%
47 | COc1ccc(F)cc1S(=O)(=O)Nc1ccc2c(c1)OCO2 | 5.59%
48 | CN1CCN(S(=O)(=O)c2ccc(NC(=O)C3CCCO3)cc2)CC1 (stereo unspecified) | 28.4% (active)
49 | Cc1[nH]c2ccccc2c1C(=O)COC(=O)c1c(-c2ccccc2)noc1C | 3.64%
50 | Cc1ccc(N(C(=O)C(F)(F)F)C(C(=O)NC2CCCCC2)c2ccncc2)cc1C (stereo unspecified) | 29.7%
51 | COc1ccc(C(=O)ON=C2c3ccccc3-c3ccccc32)cc1OC | 9.81%
52 | CCOc1ccc(S(=O)(=O)N2CCCCCC2)c2ccccc12 | 3.16%
53 | Cc1nc(Cl)c2oc3ccccc3c2n1 | 18.2%
54 | Cc1cc(=O)n2nc(N3CCCC(C(=O)N4CCN(C)CC4)C3)sc2n1 (stereo unspecified) | 14.9%
55 | CCNC(=S)N1CCN(c2ncccn2)CC1 | 20.9% (active)
56 | O=c1cc(CSc2ccc(Cl)cc2)nc(N2CCOCC2)[nH]1 | 15.7%
57 | COc1ccc(Oc2c(Cl)cnn(-c3ccccc3)c2=O)cc1 | 42.2% (active)
58 | CCc1nc(Nc2ccc3nccnc3c2)c2oc3ccccc3c2n1 | 5.78%
59 | O=C(CCl)NNc1cccc(Cl)n1 | 28.9% (active)
60 | CCOc1ccc(N2C(=O)/C(=C/c3ccc(C)o3)N(C)C2=S)cc1 | 19.4%
61 | O=C(N/N=C/c1ccc2c(c1)OCO2)c1ccc(Cn2cc([N+](=O)[O-])cn2)o1 | 18.3%
